# From the supplement of paper PMC6555819
# Experiments:
# Experiment in all cases: PBM binding z-score (relative to random genomic background probes); higher = stronger binding; sequences stand for … in GC…GCGATTGACAGCGTAGAATGAAGG
# [1] = system: RARb homodimer (NR concentration 270 nM)
# Method in brief: (§1)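 Scanned fluorescence from custom Agilent 4×180K protein-binding microarrays was regression-normalized. Binding z-scores use random background probes as reference. Ligand-free nuclear receptor dimers were incubated on the arrays for 1 h and detected with antibodies against each partner (one per run).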
# [2] = system: RARg:RXRa (NR concentration 270 nM, RXRa partner concentration 90 nM)
# Method in brief: as §1
# [3] = system: RARg homodimer (NR concentration 270 nM)
# Method in brief: as §1
# [4] = system: RXRa DBDmut IVT, anti-RXR (DBD mutation: RXRa K156A/R161A, NR concentration 90 nM)
# Method in brief: as §1
# [5] = system: RXRa homodimer (NR concentration 180 nM)
# Method in brief: as §1
# [6] = system: THRa:RXRa (NR concentration 90 nM, RXRa partner concentration 90 nM)
# Method in brief: as §1
# [7] = system: THRa homodimer (NR concentration 90 nM)
# Method in brief: as §1
# [8] = system: VDR homodimer (NR concentration 270 nM)
# Method in brief: as §1
Sequence,PBM binding z-score [1],PBM binding z-score [2],PBM binding z-score [3],PBM binding z-score [4],PBM binding z-score [5],PBM binding z-score [6],PBM binding z-score [7],PBM binding z-score [8]
ACTCGGAGGACAAAGGGCAGAGCTACGCCAGTGA,1.69,1.81,1.91,0.468,0.615,0.877,-0.631,-0.288
ACTAGTTGGTCAGCTGAGGTCACATACAATTCGG,4.32,3.83,3.84,1.5,3.53,4.98,4.72,3.28
TCTTGTAGGTCAAGCAGGTTAAGAAAGCCTGAGT,3.48,4.8,5.5,1.7,4.02,3.08,0.641,1.49
TGAATGAGGTTAAAGATCTGGGAACGTGGCGTCG,0.638,1.65,1.42,1.24,2.49,2.26,0.597,0.872
GCGAGCAGGCCATTTGGGTCACTCAATGACGGGC,1.96,1.09,1.37,0.115,0.824,1.85,0.687,0.921
GGAACGAGGGCAAGTTGATAGCAGAGTTTGATGG,1.67,1.68,2.25,2.42,0.781,1.3,0.0645,1.9
CCTCGGAGGACAACAGTAGGTCAGAGCTGCCAGA,2.54,1.94,2.24,0.271,0.593,1.67,0.256,-0.109
TTACCAAGGTGAGCTGAGGTCGTGGATCCAACTC,1.97,1.47,0.791,-0.207,1.82,4.83,2.55,0.927
CGAACTAGGTCATTGGCAGGACAGTGAATAGTAA,2.75,4.52,4.07,2.36,2.52,3.09,0.749,0.995
TCTATTAGTTGATAAGGGCAACCGAAACAGCGGA,1.39,0.857,0.844,1.2,0.562,1.4,0.878,0.573
CGTCCAAGGTCAGCCGGTCAGTGAAAGCGACGTG,4.5,5.54,6.43,2.56,3.93,3.58,1.93,0.973
CCTACTGGGCCAAGGTTATTGATCAGTCAAAGCA,0.487,0.504,0.249,-0.428,0.318,0.787,0.234,-0.0593
AGTCGAAGTTCAGGACGAGGTAACGTAAAGCACG,1.36,2.55,1.89,1.42,1.28,3.25,1.62,0.996
ACTAGCAGGCCAGGTTTGGGTCACTCAAACAAAG,1.92,1.47,0.836,-0.798,0.628,2.11,0.999,-0.155
CCTAGATGGTCAAGGTCACACACGCTATAGGTAC,4.55,4.69,4.96,2.04,4.74,4.1,3.84,3.61
TTACCAAGGTGAGCCGAGGTCGTTGATCCAACTC,1.75,1.67,1.38,-0.0655,1.77,4.53,1.49,1.98
CAAACTAAGTCACGAAAGGTCAAAGTCGAATGAC,5.04,6.02,5.67,0.992,6.79,4.42,1.2,2.58
GCTAGCAGGCCATTTGGGCCACTCAATGACGGGC,-0.576,-0.489,0.0153,-0.353,-0.706,-0.537,-1.01,-0.669
CCTCGCAGGCCAATCTGGGTCACTCAAGGCTTGA,2.37,1.18,1.63,0.29,0.763,3.93,0.712,0.14

Sequence,PBM binding z-score [1],PBM binding z-score [2],PBM binding z-score [3],PBM binding z-score [4],PBM binding z-score [5],PBM binding z-score [6],PBM binding z-score [7],PBM binding z-score [8]
TAGCCTAGGTCATTGGGCAAGTATAGTACGCATC,2.69,3.66,4.09,1.86,2.94,2.63,0.731,1.44
ACTAGCAGGTCAAGTTTGGGTCACTCAAACAAAG,4.03,7.23,5.73,2.25,4.85,4.38,1.93,2.13
CGTCCAAGTTCAGAGAGGTCAGTGAATGCCGAGT,4.58,4.46,5,4.24,3.48,3.14,1.43,7.06
ATCGAAAGGTAGTGAGGTGAGTATACAGAAAGGC,0.406,0.407,0.62,-0.693,0.164,1.5,0.917,-0.237
TCATATAGGTAAAGGGTGAAAGTCGGTGTGGTAA,1.59,1.09,0.514,1.84,2.24,1.19,0.771,0.649
TCGAGTAGGTTAGTCGGGCCATTCAGCCAACATA,-0.0179,-0.285,-0.251,-0.153,-0.135,0.516,-0.252,-0.149
TGTCAAAATTCAAAGGTAACGTAAGTATCCACAC,0.464,0.501,0.807,-0.417,0.772,1.16,-0.046,0.102
GGAACGAGGGCATTCTAGTTGATAGCATGGCGAT,0.668,0.971,1.39,3.36,0.575,2.54,-0.282,2.43
CCTTACGGGTCACTCCAGGTTGTAGCATCGGAGT,2.84,4.14,3.94,1.67,4.11,4.56,0.074,1.05
ATATGTAGGGTATCGGGTCATTCAGTTTGCGCAT,2.99,2.43,1.97,1.43,2.76,3.07,2.69,3.81
ACTAGCAGGCCAAGGGTCAATCAAGATTAGTCCG,3.46,4.36,3.8,0.567,4.62,2.76,-0.086,0.551
TCTTGTAGATCAAGCAGGTTAAGAAAGCCTGAGT,0.31,0.0826,-0.299,0.319,0.444,0.331,-0.339,0.113
TCGAGTAGGTTAGGGGCTTTCAGAATGGCGTCGA,0.146,-0.192,-0.707,0.128,0.00359,-0.109,0.122,-0.301
CCTAGTTGGTCAGGAGGTCACACGCCGGATATGA,4.02,4.96,4.34,0.884,4.77,3.41,2.31,2.95
TCTATTAGTTGAAGGTCAACCGACGAGTCCGTTT,4.21,4.22,4.39,2.25,4.15,3.13,1.93,3.45
ATATGTAGGTTATGGGTCATTCAGGTTGGTTCGC,2.97,3.09,2.28,1.31,3.79,2.74,1.53,2.76
GATACAGGGTCAGCCAGAGGCCAGAGTATGGAAA,3.47,6.84,4.98,1.17,4.6,3.13,0.534,0.682
ATCTCTAGGTAACAAGTTCAGTGTAAGAGAGGAC,1.94,1.5,1.49,1.15,0.874,1.8,0.989,2.99
CCAGACAGCTGAAAGGTAACTCAGTCTGGTACGC,-0.175,-0.0986,-0.184,0.0606,0.212,0.0566,-0.51,-0.0523

Sequence,PBM binding z-score [1],PBM binding z-score [2],PBM binding z-score [3],PBM binding z-score [4],PBM binding z-score [5],PBM binding z-score [6],PBM binding z-score [7],PBM binding z-score [8]
GATACAGGGTCAACGCCAGAGTACGCGTATTGAT,3.62,5.79,6.23,2.6,6.68,3.42,1,2.52
ACTGACAGGTGAGTGAAGGTAACTCAGCTGGACG,0.153,0.285,0.606,-0.285,0.3,1.74,-0.42,-0.23
ATCTCTAGGTGAAGATAGTTCAGTGAATGCAAAT,1.19,1.16,1.27,-0.299,0.687,1.24,0.00291,0.334
GCTTACGAGTCAAAGGTTATAGCATGAATAGAAT,1.24,2.58,1.09,0.218,5,1.76,-0.786,-0.176
ATCGAAAGATCGACGAGGTGAGTATACACCGTTT,-0.514,0.223,0.471,-0.641,0.512,1.14,0.311,-0.18
CGAACGAGGGCATGAGTTGACAGCAAATGCCGAT,0.912,1.52,1.6,2.28,0.957,1.45,-0.266,1.65
TCGAGTAGGTTAGTCTGGGCATTCAGCCAACATA,-0.367,-0.389,-0.417,-0.133,-0.273,0.0539,-0.454,-0.466
AGAATGAGGTAATACGTAGATCAGGGAAGAAAGT,-0.0706,0.35,0.314,-0.0157,0.428,1.39,0.304,-0.472
TTACCCAGGTGAGCTGAGGTCGTTGATCCAACTC,1.17,0.816,0.509,-0.172,1.19,4.32,1.8,2.27
CGAACTAGGTCAACCAGGACAGTGAATACATTGA,3.24,4.4,5.25,1.8,2.99,3.53,1.82,1.85
CAAACTAGGTCACCTGAAGGTCAAAGTCCGCATG,5.57,8.05,7.61,2.29,6.63,4.16,2.96,3.86
AGTCAAAGTTCACCAGGTAACGTAAGATTCAGCT,4.3,6.02,6.53,4.1,5.25,2.88,0.769,4.32
TAGCCTAGGTCATTCCGGGGCCAGTATAGAAAGC,3.12,5.28,4.24,1.28,2.66,3.63,0.929,1.46
TATACAGGGTCAATGGCCAGAGTACGAATGTCGA,3.21,5,4.73,2.43,5.41,3.22,0.631,2.79
TTACCAAGATGAGCTGAGGTCGTTGATCCAACTC,0.571,0.267,-0.226,0.162,0.858,2.68,1.56,2.02
TCTAGTTGGTCAAAAGTCACACACTCGAAATGCG,1.01,1.34,1.06,1.33,1.55,0.553,0.457,0.578
AGAACGAGGGCACGGTGAGTTGATAGCAGAGTAG,1.6,2.2,2.31,1.82,1.53,2.18,0.165,2.1
TTACCAAGGTGAAGGTCGTAGATCCCTCTGTAGA,1.43,1.13,1.04,-0.566,1.66,2.19,0.633,0.348
ACTAGCAGACCAAGGGTCACTCAAGATTAGTCCG,3.58,3.6,3.3,0.335,3.57,2.42,-0.116,1.2
